# Experimental data: publication PMC7862700, “An all-to-all approach to the identification of sequence-specific readers for epigenetic DNA modifications on cytosine”
# Tests used:
# Assay in all cases: DAPPL (digital affinity profiling via proximity ligation, sequencing); 10 mM Tris-HCl pH 7.5, 50 mM NaCl, 1 mM DTT, 4% glycerol, room temperature, 30 min; GST-TFs on glutathione beads, 16-mer random dsDNA library, 0.1% formaldehyde crosslink after washing; high values mean tight binding
# Conditions in all cases: protein: recombinant; tags: N-terminal GST; dsDNA, one strand shown
# FLI1 = target: T1, FLI1 (Homo sapiens, UniProt Q01543 1-452)
# T1 sequence: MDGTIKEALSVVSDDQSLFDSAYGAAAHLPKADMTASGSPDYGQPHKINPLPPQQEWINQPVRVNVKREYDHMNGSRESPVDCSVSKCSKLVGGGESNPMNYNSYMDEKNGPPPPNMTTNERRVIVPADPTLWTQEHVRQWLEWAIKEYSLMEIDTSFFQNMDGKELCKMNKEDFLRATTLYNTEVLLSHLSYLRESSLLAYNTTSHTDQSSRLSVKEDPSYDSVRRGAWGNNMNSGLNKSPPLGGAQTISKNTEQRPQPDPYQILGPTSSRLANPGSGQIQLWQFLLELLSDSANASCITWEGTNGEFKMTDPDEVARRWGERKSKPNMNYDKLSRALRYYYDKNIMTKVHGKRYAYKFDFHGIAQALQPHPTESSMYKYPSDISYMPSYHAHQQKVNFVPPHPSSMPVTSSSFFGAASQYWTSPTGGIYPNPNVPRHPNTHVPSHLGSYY
# Summary of the method: (§1)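 After expression in yeast as GST fusions, human transcription factors were bound to glutathione beads, DNA-barcoded and mixed with a tag-only sample. The pools were incubated with 200 nmole of a 16-mer random double-stranded DNA library in Tris/NaCl/DTT/glycerol buffer (30 min, room temperature), washed and crosslinked with 0.1% formaldehyde. Proximity ligation with BsaI/T4 ligase ran for 1 h at 37 °C, before PCR amplification and sequencing on an Illumina NextSeq500. Binding signal is a hexamer's read frequency for a factor divided by its frequency for the tag-only sample.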
# ELK1 = target: T2, ELK1 (Homo sapiens, UniProt P19419 1-428)
# T2 sequence: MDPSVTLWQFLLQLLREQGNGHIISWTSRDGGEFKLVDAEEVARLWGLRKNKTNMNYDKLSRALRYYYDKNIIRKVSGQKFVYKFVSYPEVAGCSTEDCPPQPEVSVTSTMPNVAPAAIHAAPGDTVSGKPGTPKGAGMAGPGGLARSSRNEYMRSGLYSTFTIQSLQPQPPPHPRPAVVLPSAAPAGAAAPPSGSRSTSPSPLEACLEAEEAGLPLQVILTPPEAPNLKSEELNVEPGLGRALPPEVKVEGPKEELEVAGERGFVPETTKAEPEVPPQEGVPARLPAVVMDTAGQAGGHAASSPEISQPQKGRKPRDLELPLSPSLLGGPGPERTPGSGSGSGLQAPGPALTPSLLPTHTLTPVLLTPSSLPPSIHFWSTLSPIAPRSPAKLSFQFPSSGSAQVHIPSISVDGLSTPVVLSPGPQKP
# Summary of the method: as §1
# GABPA = target: T3, GABPA (Homo sapiens, UniProt Q06546 1-454)
# T3 sequence: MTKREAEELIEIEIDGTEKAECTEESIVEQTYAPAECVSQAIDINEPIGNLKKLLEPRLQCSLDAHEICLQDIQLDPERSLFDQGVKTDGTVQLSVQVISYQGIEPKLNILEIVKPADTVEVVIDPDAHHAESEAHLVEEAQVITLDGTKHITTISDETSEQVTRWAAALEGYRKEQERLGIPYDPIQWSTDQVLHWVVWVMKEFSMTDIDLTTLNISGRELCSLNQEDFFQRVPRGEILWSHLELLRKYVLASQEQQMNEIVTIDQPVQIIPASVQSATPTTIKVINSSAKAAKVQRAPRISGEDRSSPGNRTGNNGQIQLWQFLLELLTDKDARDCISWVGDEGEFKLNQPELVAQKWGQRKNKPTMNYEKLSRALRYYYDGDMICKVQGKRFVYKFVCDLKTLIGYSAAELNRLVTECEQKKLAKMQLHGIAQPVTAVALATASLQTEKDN
# Summary of the method: as §1
# ERG = target: T4, ERG (Homo sapiens, UniProt P11308 1-479)
# T4 sequence: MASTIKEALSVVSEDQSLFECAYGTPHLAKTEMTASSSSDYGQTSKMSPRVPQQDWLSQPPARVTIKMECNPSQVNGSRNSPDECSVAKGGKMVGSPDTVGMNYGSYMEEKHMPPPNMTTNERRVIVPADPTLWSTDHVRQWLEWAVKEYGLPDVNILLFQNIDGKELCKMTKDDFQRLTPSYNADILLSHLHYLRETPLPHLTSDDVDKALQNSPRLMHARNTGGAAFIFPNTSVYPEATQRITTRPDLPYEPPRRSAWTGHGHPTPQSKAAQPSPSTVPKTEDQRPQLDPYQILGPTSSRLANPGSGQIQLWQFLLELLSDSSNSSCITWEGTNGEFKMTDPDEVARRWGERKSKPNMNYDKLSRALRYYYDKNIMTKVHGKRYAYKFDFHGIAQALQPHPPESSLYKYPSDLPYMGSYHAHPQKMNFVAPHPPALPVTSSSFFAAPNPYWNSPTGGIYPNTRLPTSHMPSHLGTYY
# Summary of the method: as §1
# ELF1 = ELF1 (Homo sapiens, UniProt P32519 1-619)
# ELF1, sequence (P32519 whole entry): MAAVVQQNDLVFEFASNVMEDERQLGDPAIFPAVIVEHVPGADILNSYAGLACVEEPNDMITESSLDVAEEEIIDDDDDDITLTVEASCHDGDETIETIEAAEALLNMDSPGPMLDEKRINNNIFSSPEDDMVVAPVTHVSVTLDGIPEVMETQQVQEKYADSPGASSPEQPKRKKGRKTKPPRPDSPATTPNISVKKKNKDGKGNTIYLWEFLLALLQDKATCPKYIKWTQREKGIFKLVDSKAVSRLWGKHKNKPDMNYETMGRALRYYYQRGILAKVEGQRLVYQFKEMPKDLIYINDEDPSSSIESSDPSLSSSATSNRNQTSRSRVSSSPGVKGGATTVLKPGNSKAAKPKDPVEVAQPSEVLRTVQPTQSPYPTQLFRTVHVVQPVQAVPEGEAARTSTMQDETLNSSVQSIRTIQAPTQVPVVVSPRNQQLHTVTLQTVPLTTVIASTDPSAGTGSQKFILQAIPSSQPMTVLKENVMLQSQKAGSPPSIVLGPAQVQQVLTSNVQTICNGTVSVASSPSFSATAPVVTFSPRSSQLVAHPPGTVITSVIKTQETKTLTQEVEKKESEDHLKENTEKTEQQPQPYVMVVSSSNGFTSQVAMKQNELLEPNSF
# Summary of the method: as §1
# EHF = target: T5, EHF (Homo sapiens, UniProt Q9NZC4 1-300)
# T5 sequence: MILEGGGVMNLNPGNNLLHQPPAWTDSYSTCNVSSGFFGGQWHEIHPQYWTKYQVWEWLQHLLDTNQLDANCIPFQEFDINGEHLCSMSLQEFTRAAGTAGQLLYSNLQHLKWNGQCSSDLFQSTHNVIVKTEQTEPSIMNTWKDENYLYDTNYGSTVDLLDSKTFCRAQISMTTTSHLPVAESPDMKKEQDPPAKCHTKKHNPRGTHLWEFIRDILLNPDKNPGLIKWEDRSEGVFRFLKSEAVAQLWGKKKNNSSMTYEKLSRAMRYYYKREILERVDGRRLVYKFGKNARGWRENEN
# Summary of the method: as §1
# SPI1 = SPI1 (Homo sapiens, UniProt P17947 1-270)
# Summary of the method: as §1
# SPIB = SPIB (Homo sapiens, UniProt Q01892 1-262)
# SPIB, sequence (Q01892 whole entry): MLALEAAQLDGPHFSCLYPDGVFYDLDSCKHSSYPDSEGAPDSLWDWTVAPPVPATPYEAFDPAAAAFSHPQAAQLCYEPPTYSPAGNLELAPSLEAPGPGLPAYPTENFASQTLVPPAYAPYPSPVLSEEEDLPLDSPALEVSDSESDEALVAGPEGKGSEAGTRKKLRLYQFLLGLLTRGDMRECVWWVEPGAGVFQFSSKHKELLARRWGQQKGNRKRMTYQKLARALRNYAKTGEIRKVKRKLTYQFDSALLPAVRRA
# Summary of the method: as §1
# ELK3 = target: T6, ELK3 (Homo sapiens, UniProt P41970 1-407)
# T6 sequence: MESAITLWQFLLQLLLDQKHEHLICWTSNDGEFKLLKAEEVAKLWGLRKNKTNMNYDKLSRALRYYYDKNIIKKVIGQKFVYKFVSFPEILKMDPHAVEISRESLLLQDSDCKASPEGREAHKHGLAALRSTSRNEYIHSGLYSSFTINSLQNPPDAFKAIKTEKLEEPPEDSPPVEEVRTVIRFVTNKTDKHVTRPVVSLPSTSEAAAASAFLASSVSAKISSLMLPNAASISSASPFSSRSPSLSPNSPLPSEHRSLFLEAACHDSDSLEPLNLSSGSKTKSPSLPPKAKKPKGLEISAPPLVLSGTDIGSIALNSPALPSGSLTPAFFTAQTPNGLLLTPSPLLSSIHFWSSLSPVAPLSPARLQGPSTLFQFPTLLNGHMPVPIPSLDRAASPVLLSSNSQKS
# Summary of the method: as §1
sequence,measurement,setting,value
CGCTCT,binding signal,FLI1,"1.39 fold enrichment (6-mer frequency, TF over GST control)"
same,binding signal,ELK1,"1.25 fold enrichment (6-mer frequency, TF over GST control)"
same,binding signal,GABPA,"1.34 fold enrichment (6-mer frequency, TF over GST control)"
same,binding signal,ERG,"1.21 fold enrichment (6-mer frequency, TF over GST control)"
same,binding signal,ELF1,"1.3 fold enrichment (6-mer frequency, TF over GST control)"
same,binding signal,EHF,"1.21 fold enrichment (6-mer frequency, TF over GST control)"
same,binding signal,SPI1,"1.21 fold enrichment (6-mer frequency, TF over GST control)"
same,binding signal,SPIB,"1.16 fold enrichment (6-mer frequency, TF over GST control)"
same,binding signal,ELK3,"1.18 fold enrichment (6-mer frequency, TF over GST control)"
